Results taken from PubChem BioAssay AID504339 (National Center for Advancing Translational Sciences (NCATS), 2011).
Screen size: about 390,000 compounds; about 17,000 (4.4%) were called active. Not shown: some 8% with an inconclusive outcome. Calls follow the shape of the dose curve; as a rule, active = well fitted inhibition curve with a large enough effect; inconclusive = small, poorly fitted or top-dose-only effect; inactive = no such curve, though single readings can be large or run the other way. The sample as a whole holds a higher share of actives than the screen did.

target: Lysine-specific demethylase 4A (Homo sapiens) (UniProt O75164); experiment: qHTS Assay for Inhibitors of JMJD2A-Tudor Domain; settings: AlphaScreen JMJD2A-Tudor / H3K4me3 peptide binding; series mostly up to 114 µM; activity change, negative = inhibition: at the top concentration; also: nearly all actives have a fitted effect of over 50% in size
% is scaled to controls: 0 for no effect and ±100 for the full control effect; potency is read from the fitted curve at half-maximal effect.

Chain of Lysine-specific demethylase 4A (Homo sapiens) (O75164 whole entry, looked up, the tested form may be a part): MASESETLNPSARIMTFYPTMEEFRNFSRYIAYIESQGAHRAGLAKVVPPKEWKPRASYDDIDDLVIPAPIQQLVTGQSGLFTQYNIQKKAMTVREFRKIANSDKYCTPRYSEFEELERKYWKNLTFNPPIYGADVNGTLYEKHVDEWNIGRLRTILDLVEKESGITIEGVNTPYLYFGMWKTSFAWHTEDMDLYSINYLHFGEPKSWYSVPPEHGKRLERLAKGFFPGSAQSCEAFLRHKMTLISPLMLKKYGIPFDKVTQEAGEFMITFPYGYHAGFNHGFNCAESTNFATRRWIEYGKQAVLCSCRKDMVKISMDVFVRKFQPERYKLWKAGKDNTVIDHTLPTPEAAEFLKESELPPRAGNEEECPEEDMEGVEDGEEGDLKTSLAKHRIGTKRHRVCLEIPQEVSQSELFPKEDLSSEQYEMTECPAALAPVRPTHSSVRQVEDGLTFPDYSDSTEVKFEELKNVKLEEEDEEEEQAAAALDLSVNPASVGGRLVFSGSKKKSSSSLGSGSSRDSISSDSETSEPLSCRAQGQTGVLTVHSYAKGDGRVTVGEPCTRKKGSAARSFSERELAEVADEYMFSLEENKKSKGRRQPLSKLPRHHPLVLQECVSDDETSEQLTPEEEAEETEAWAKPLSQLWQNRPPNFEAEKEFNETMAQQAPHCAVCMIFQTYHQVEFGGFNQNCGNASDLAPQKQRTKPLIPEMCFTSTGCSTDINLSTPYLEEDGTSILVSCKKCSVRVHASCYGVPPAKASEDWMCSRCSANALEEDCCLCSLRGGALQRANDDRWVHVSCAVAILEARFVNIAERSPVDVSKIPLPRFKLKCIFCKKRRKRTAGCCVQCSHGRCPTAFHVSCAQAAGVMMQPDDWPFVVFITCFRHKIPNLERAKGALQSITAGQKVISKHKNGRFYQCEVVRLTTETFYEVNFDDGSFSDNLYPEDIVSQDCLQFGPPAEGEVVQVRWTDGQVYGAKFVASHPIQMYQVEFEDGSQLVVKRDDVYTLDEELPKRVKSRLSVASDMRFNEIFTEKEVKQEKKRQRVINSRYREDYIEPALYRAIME

Row | SMILES | activity change, negative = inhibition | Potency
1 | Cc1ccc(CC2CC(=O)N(c3ccc4c(c3)OCCO4)C2=O)cc1 (stereo not drawn) | -8.3% (inactive) | –
2 | COc1ccc(C2/C(=C(/O)c3ccccc3)C(=O)C(=O)N2C)c(OC)c1 (stereo not drawn) | -13% (inactive) | –
3 | COc1cccc2cc(-c3nc(Cl)c4c5c(sc4n3)CC(C)CC5)c(=O)oc12 (stereo not drawn) | -4.78% (inactive) | –
4 | CCOC(=O)C1C(=O)NCC1c1ccccc1 (stereo not drawn) | -4.29% (inactive) | –
5 | COc1ccc(-c2cc(C3CCN(c4ncccc4[N+](=O)[O-])CC3)[nH]n2)cc1 | – | 56.2 µM (active)
6 | COCCNC(=O)Nc1ccc2nc(-c3ccco3)c(-c3ccco3)nc2c1 | – | 20 µM (active)
7 | COCCNC(=O)c1cc(-c2cccc(Cl)c2)on1 | -21.2% (inactive) | –
8 | COc1ccccc1CNC(=O)C(Cc1ccccc1)NS(=O)(=O)c1ccc2c(c1)oc(=O)n2C (stereo not drawn) | -15.5% (inactive) | –
9 | Cc1cc(C(=O)COC(=O)C2CC2)c(C)n1-c1ccc(F)cc1 | -25.6% (inactive) | –
10 | CCOC(=O)c1ccc(NC(=S)N2CCCC2)cc1 | -7.88% (inactive) | –
11 | CCN(C(=O)COC(=O)Cc1c(F)cccc1Cl)c1c(N)n(Cc2ccccc2)c(=O)[nH]c1=O | -19% (inactive) | –
12 | COc1ccc(C(=O)c2c(C)c(CCC#N)n3ccccc23)c(OC)c1 | – | 35.5 µM (active)
13 | CCn1c(SCC(=O)NC2CC2)nnc1-c1ccncc1 | -4.14% (inactive) | –
14 | CCOC(=O)C1CCN(c2csc3ccc(C)cc3c2=O)CC1 | – | 17.8 µM (active)
15 | COc1cccc(CNC(=O)Cn2c(=O)c3cccn3c3ccc(F)cc32)c1OC | -5.59% (inactive) | –
16 | COc1ccc(-c2nc(CN3CCC(C(=O)NCc4ccccc4)CC3)c(C)o2)cc1OC | -5.72% (inactive) | –
17 | Cc1cc(C)c(/C=C/c2onc(C)c2S(=O)(=O)N2CCC(C(=O)Nc3ccc(Cl)cc3C)CC2)c(C)c1 | -1.92% (inactive) | –
18 | CCOC(=O)c1c(S(=O)(=O)N2CCCC(C(=O)NCc3cccc(C)c3)C2)c(C)n(C)c1C (stereo not drawn) | -17.7% (inactive) | –
19 | Cc1ccc2nc(-c3ccc(C)c(NC(=O)Cc4ccccc4)c3)oc2c1 | -4.58% (inactive) | –
20 | Cc1c(Cl)cccc1NC(=O)C1CCCN(c2ncnc3onc(C)c23)C1 (stereo not drawn) | -4.85% (inactive) | –
21 | O=C(Cc1ccccc1)N/N=C/c1ccc(Cl)cc1Cl | -6.47% (inactive) | –
22 | Cc1ccc(CSc2nc3cccnc3n2Cc2ccc(C(=O)NC3CC3)cc2)cc1 | -11.6% (inactive) | –
23 | COc1ccc(/C=C(\C#N)C(=O)NCCCn2ccnc2)cc1 | -9.72% (inactive) | –
24 | COc1ccc(OC)c(CNC(=O)Cn2nc(C)c3c(C)n(-c4ccc(C)cc4)nc3c2=O)c1 | – | 35.5 µM (active)
25 | Cc1cc(C(F)(F)F)nc(SCC(=O)Nc2nccs2)n1 | -8.22% (inactive) | –
26 | Cc1cccc(N2CCN(C(=O)c3ccccc3NC(=O)C3CCCCC3C(=O)O)CC2)c1 (stereo not drawn) | -8.22% (inactive) | –
27 | CCc1ccccc1N1C(=O)C2C3CC(=O)C(c4ccccc43)C2C1=O (stereo not drawn) | -9.28% (inactive) | –
28 | COC(CCN(C)C)(c1ccccc1)c1ccccc1 | -9.55% (inactive) | –
